# In the library only some 21% were active in any assay of this set; here they are far more common.
# Pf growth 96h = P. falciparum growth inhibition at 96 hours | AID 504834 | P. falciparum luciferase reporter growth, 96 h | Potency, µM (titrated, usually from 28.7 µM), inactives show top-dose activity change, negative = inhibition, usual class: inhibitors | 320,000 compounds, 6.9% hits; also: potency is read from the fitted curve at half-maximal effect; % is scaled to controls: 0 for no effect and ±100 for the full control effect
#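 96 h incubation, 37 C, 5% CO2, of luciferase-reporter P. falciparum-infected RBCs (2% hematocrit, 0.05% parasitemia final) with test compounds; endpoint luminescence.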
# NS1 inh = blocks influenza NS1 protein function; Potency, µM (doses to about 46.1 µM), inactives show at the top dose activity, positive = more growth; 270,000 compounds, 0.4% hits; calls by dose curve; also: potency is read from the fitted curve at half-maximal effect; actives are rising curves; nearly all actives have a fitted effect of over 50% in size
#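 OD600 was taken as the measure of yeast growth restored by compound in an NS1-expressing S. cerevisiae strain. Cells had been washed out of glucose medium and diluted 1:100 into galactose -URA medium, pH 6.0.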
# Cycloheximide cs = counter-screen hit for Shiga toxin inhibitors, cycloheximide; cell reporter, cycloheximide protein synthesis inhibition counterscreen; AID 2314; 300,000 compounds, 12% hits; max response, %; in the data active = max response mostly above about 13%, no sharp cut-off; inactive = mostly below about 14%; also: read at 38.3 µM for the half of the compounds with a filed dose; 0% is about no effect
# Shiga toxin inh = Shiga toxin inhibition | Vero cells, Shiga toxin protein synthesis inhibition reporter | inhibition, % at 38.7 µM | 290,000 compounds, 9.2% hits | AID 2315; in the data active = inhibition mostly above about 28%, no sharp cut-off; inactive = mostly below about 43%; also: 0% is about no effect
# Pf growth 48h = inhibits P. falciparum growth in the first generation, 48 h; P. falciparum luciferase growth in erythrocytes, 48 h; Potency, µM (doses to about 28.7 µM), without a hit: at the top dose activity change, negative = inhibition, actives largely listed as inhibitors; 310,000 compounds, 5.9% hits; also: potency is read from the fitted curve at half-maximal effect; % is scaled to controls: 0 for no effect and ±100 for the full control effect
#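 Luminescence readout; reporter = integrated firefly luciferase in P. falciparum. RBC culture at 2% hematocrit, 0.1% parasitemia final, 37 C/5% CO2; decreased signal taken as growth inhibition.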
# Active calls of the source: *; i = inactive; ? = inconclusive; / = no result shown; [ ] = another dose, or the depositor's remark. Unless noted, calls follow the shape of the dose curve; as a rule, active = well fitted inhibition curve with a large enough effect; inconclusive = small, poorly fitted or top-dose-only effect, or another doubt; inactive = no such curve, though single readings can be large or run the other way.
SMILES,Pf growth 96h,NS1 inh,Cycloheximide cs,Shiga toxin inh,Pf growth 48h
Cc1[nH]nc2c1/C(=N\O)CCC2,0%,/,7,10,19%
O=C(CN1C(=O)c2cccc3cccc1c23)NC1CCCCC1,0%,6%,-6,19,4%
CCCc1ccc(C(=O)NNc2cccc(C)c2)cc1,?,-61%,29*,46*,30%
O=C(Nc1ccc(NC(=O)c2ccccc2F)cn1)c1ccco1,17%,-55%,18*,36,75%
CCNC(=O)N1CCOCC1,/,7%,2,-19,6%
CCN1CCN(C(=O)CN(CC)S(=O)(=O)c2ccc(F)cc2)CC1,3.3µM*,7%,-2,-18,-7%
CC(C)(C)c1ccc(NC(=O)COC(=O)C2CCCC2)cc1,5%,/,/,/,25%
COc1ccc(-c2cc(N3C(=O)Nc4ccccc4N3O)n[nH]2)cc1OC,10%,11%,13*,19,12%
COc1ccc(-c2noc(CN(C)Cc3ccccc3)n2)c(OC)c1OC,3.7µM*,-14%,15*,20,11%
Cc1ccc(Nc2ncnc3sc(C)c(C)c23)cc1C,/,-2%,31*,43,21%
CCOC(=O)c1sc(N(Cc2ccccc2)C(=O)CSc2nnc(C3CC3)n2N)nc1C,27%,-48%,17*,79*,1%
OC(COc1ccc(-c2ccccc2)cc1)CN1CCOCC1 (configuration not stated),69%,/,22*,28,-4%
O=C(Nc1cccc(C(F)(F)F)c1)c1cccnc1NCCO,464%,13%,-1,-1,0%
COc1cccc2cc(-c3nc4ccccc4o3)c(=O)oc12,?,/,45*,106*,253%
CCOC(=O)C(=O)Nc1cc(C)on1,-3%,5%,72*,80*,170%
CC1CC=CC2C1C(=O)N(Cc1ccccc1)C2c1ccc(-c2ccc(N(C)C)cc2)cc1F (configuration not stated),/,/,8,2,/
CCOC(=O)c1sc(N(Cc2ccccc2)C(=O)COC(=O)c2cnccn2)nc1C,0%,-22%,6,69,0%
CCOC(=O)C1(CCCc2ccccc2)CCN(Cc2cn(CC)nc2C)CC1,0%,-2%,-3,8,?
O=c1[nH][nH]cc1C=Nc1ccccc1O,?,-100%,-5,-4,?
CC(c1nccs1)N(C)C(=O)c1cn(Cc2cccc3ccccc23)nn1 (configuration not stated),1%,-15%,40*,123*,28%
O=C(/C=C/c1cccnc1)c1ccc(F)c(F)c1,3%,-11%,-3,16,9%
CCCSc1nc(=S)n(Cc2ccccc2)c(C)c1C(C)=O,7%,/,2,-7,10%[5.75 µM]
Nc1ncncc1-c1ccc(Cl)cc1,?,1%,-4,4,?
O=C(Cn1ncc2ccccc21)N1CCc2ccccc21,4.7µM*,?,-1,17,7%
COc1ccc(C(=O)NC(=S)NCc2ccccc2)cc1,28%,11%,6,-1,21%
SMILES,Pf growth 96h,NS1 inh,Cycloheximide cs,Shiga toxin inh,Pf growth 48h
CCCCNc1c(-c2ccc(SC3CCCCC3)c(OC)c2)nc2ccc(Cl)cn12,2.1µM*,/,/,/,8.3µM*
Cc1ccc(CNC(=O)c2nccnc2C(=O)O)cc1,4.7µM*,7%,1,-6,3%
O=C1CN(C(=O)c2ccccc2F)c2ccccc2N1,5%,1%,-3,-26,-14%
N#CC1=C(N)N=C(SCc2cccc3ccccc23)C(C(N)=O)C12CCCCC2 (configuration not stated),12µM*,8%,-3,-11,/
COc1ccc(Cc2nc(-c3cccs3)no2)cc1OC,0%,-67%,24*,29,/
CCC(=O)N1CCc2cc(Br)cc(S(=O)(=O)CCC(=O)NCCOC)c21,/,1%,-3,-13,/
COc1ccc(Br)cc1CN(C)CC(=O)NCCc1ccc(S(N)(=O)=O)cc1,-10%,8%,3,-12,-20%
COc1ccccc1N1CCN(C(=O)c2cc(C(=O)N3CCN(c4ccccc4OC)CC3)cc([N+](=O)[O-])c2)CC1,?,6%,-1,-6,?
COc1cccc(C2CC(c3c(-c4ccccc4)c4cc(Cl)ccc4[nH]c3=O)=NN2S(C)(=O)=O)c1OC (configuration not stated),/,?,7,23,7.4µM*
COc1ccc(COc2ccc3ccc(=O)oc3c2)cc1,290%,-4%,69*,70*,139%
CCOC(=O)N/N=C(\C)c1cccs1,?,/,35*,96*,34%
CCc1ccc(CCC(=O)Nc2ccc(C)cc2C)o1,16%,3%,1,-3,9%
Cc1cc(NC(=O)c2cccc(Oc3ccccc3)c2)n[nH]1,350%,1%,29*,91*,i
CCOC(=O)/C(C#N)=C/c1cccc(F)c1,?,/,-7,-3,0%
CCOc1cc(/C=C2\CN(CC)C/C(=C\c3ccc(O)c(OCC)c3)C2=O)ccc1O,2.1µM*,-1%,24*,3,2.1µM*
O=C1CC(c2ccccc2)Cc2nc(N3CCc4ccccc43)ncc21 (configuration not stated),/,13%,/,/,/
C#CCOCCOCCOCCNc1nc(N2CCN(C(=O)CCCCCCCCCCNC(=O)Cn3cc(C[C@@H](C)O)nn3)CC2)nc(N2CCN(C(=O)CCCCCCCCCCNC(=O)[C@@H]([C@H](C)CC)n3cc(CCCCCN)nn3)CC2)n1,?,/,/,/,2.3µM*
CCCc1nn(C)c(C(=O)Nc2ccc(C(C)(C)C)cc2)c1Cl,?,-4%,-1,5,-25%
CN(C)C(=O)Nc1ccc(Oc2ccc(Cl)cc2)cc1,/,/,20*,14,/
Cc1cc(C)cc(NC(=O)COc2coc(CN3CCc4ccccc4C3)cc2=O)c1,?,/,/,/,-1%
CCOC(=O)C1(CCCc2ccccc2)CCN(C2CCN(C(C)=O)CC2)CC1,?,2%,-2,-12,?
Cc1cc(NC(=O)c2nn(C)c(C)c2Br)no1,191%,-6%,45*,81*,171%

# Screens (PubChem)
